# Out of some 65,000 compounds screened, about 2,100 (3.2%) showed an effect of 50% or more. The median lay at about -52%. For the sample, strong results were picked, then their nearest neighbours and some compounds at random.
# System: Plasmodium falciparum
# Assay: Screen against P. falciparum Asexual Blood Stage (ABS), at 5uM
# Type: functional, Dd2
# Conditions: tested at 5 uM
row,SMILES,INHIBITION
1,O=C1CC2(CCN(Cc3ccoc3)C2)CN1c1cncnc1 (stereo unspecified),-51.3%
2,CCN(CCN(C)C)c1nc(CCN)nc2sc(C)c(C)c12,89.8%
3,Cc1csc([C@H]2C[C@H]3CN(Cc4cc(C)on4)CC[C@@H]3O2)n1,-109%
4,Nc1ncccc1CN1C[C@H]2OC(=O)N(Cc3ccccn3)[C@H]2C1,-117%
5,CC(C)[C@H](N)C(=O)N1CCSc2ccccc2C1,73.7%
6,COc1ccccc1N1CCC(CNCc2ccc(C#N)cc2)C1 (stereo unspecified),94.1%
7,O=C(NC[C@]12COC[C@H]1CN(Cc1cccnc1)C2)C1CCC1,-49.9%
8,CC1(C)CC(N(Cc2ccccc2)Cc2ncc[nH]2)CC(C)(C)N1,70.3%
9,CN1CCCCC1c1cncc(Cl)n1 (stereo unspecified),-143%
10,O=C(Nc1cccnc1)[C@H]1CN(Cc2cccs2)C[C@H]2OCC[C@@H]12,2.31%
11,COc1cccc(CN2CCC(CO)(Cc3ccc(Cl)cc3)CC2)c1O,89.5%
12,O=C(Cc1ccccn1)N1CCN2C[C@H](OCCN3CCCC3)C[C@H]2C1,2.21%
13,Cc1ccc(-n2nnc(CC(=O)N3CCN(C4CC4)CC3)c2C)cc1,-35.9%
14,O=C(O)[C@@H]1CN(CC(=O)N2CCCCC2)C[C@H]1c1ccc(F)cc1,-140%
15,Cn1cc(CN2CCN3C[C@H](Oc4cccnc4)C[C@H]3C2)cn1,-50.7%
16,c1cnc(N2CCCC3(CCN(Cc4ccncc4)C3)C2)nc1 (stereo unspecified),-63.1%
17,c1ccc(CN2C[C@H]3CCC[C@@]3(COCC3CCOCC3)C2)nc1,-45.1%
18,Cc1cn2c(n1)C(CNCC1=Cc3cc(Cl)ccc3OC1)CCC2 (stereo unspecified),88.2%
19,CC(C)NC(=O)[C@H]1C[C@@H]2[C@@H](C1)OCCN2Cc1ccccn1,-84.2%
20,O=C(C1CCC1)N1CCC2(CC1)CNCCO2,-16.3%
21,COc1ccc(C(=O)N2CCOC3(CNCCOC3)C2)c(OC)n1 (stereo unspecified),-97.3%
22,c1cnc(Nc2ccc(C3CCCCN3)cn2)cn1 (stereo unspecified),13.6%

row,SMILES,INHIBITION
1,CC(C)C[C@H](N)COc1cccc(F)c1Oc1ccc(Cl)cc1,86.5%
2,Cc1cc(CC(C)NC2CCN(CC(C)C)CC2)[nH]n1 (stereo unspecified),-57.2%
3,CN(C)CCN1CCC(NC2CSCCc3ccccc32)CC1 (stereo unspecified),76.5%
4,Cc1cccc(CN2CC[C@@H]3[C@@H]2CCN3C(=O)c2ccno2)n1,-100%
5,Fc1cccc(F)c1Cn1c(C2CCNCC2)cc2cccnc21,80.6%
6,CN(Cc1ncc(C(C)(C)C)o1)CC1CCCN1c1cccnn1 (stereo unspecified),80.7%
7,O=C(c1cnn2c1OCCC2)N1CCC2(CC1)OCCO2,-54.5%
8,CN1CCC(N(C)C[C@H]2CC[C@@H](Cc3ccc4occc4c3)O2)CC1,85.8%
9,O=C(Nc1cccnc1)[C@H]1CO[C@H]2CCNC[C@H]2C1,-181%
10,Fc1ccc(CN2C[C@@H](OCc3ccccn3)[C@H]3COC[C@H]32)cc1,-62.3%
11,Cc1ccc(-c2noc(CC[C@@H]3CCCN4CCCC[C@H]34)n2)nn1,-74.3%
12,O=C(Cc1ccc(F)cc1)N1CCN(CC(O)C2CC2)CC1 (stereo unspecified),1.79%
13,O=C(C1CCOCC1)N1CCC2(CCNCC2)C1,-36.9%
14,CC(C)C1CCCN1C(=O)c1ccc(-n2ncc(C#N)c2N)cc1 (stereo unspecified),71.4%
15,C/C(=C\c1ccco1)CN(C)C(C)Cc1cc(C)ccn1 (stereo unspecified),-0.191%
16,Cc1c(CN2CCCC(C(=O)c3ccc(C(C)(C)C)cc3)C2)cnn1C (stereo unspecified),57.9%
17,CN(C)[C@@H]1CCN(C(=O)Cc2cccs2)[C@H]1Cc1cnn(C)c1,-4.87%
18,Cc1cccc(CN2CC[C@H]3[C@H]2CCN3Cc2cnn(C)c2)n1,-127%
19,CCCN1CCCC(O)(c2nc(C)c(COc3ccccc3)s2)CC1 (stereo unspecified),83.2%
20,CN1C(=O)CC2(CCNCC2)c2ccccc21,2.59%
21,CCC1(CC)Cc2ccccc2-c2nc(CN(C)C)nc(O)c21,74.6%
22,NC(=O)CN1CCCN(C(=O)Cc2ccc(F)cc2)CC1,-158%

row,SMILES,INHIBITION
1,Cc1noc(C)c1CN1C[C@@H]2COC[C@@H](C(=O)N3CCCO3)[C@@H]2C1,-40.4%
2,CCN1CCC2(COCc3c(C)nc(N4CCOCC4)nc32)C1 (stereo unspecified),-129%
3,CSCC(=O)NS(=O)(=O)c1ccc(C#N)c(C(F)(F)F)c1,-52.2%
4,COCCN(C)C[C@@H]1CCC[C@@H]2CN(Cc3ccc(OC)nc3)C[C@@H]21,79.6%
5,O=C(C1CC2(CCNCC2)CN1)N1CCN(c2cccc(Cl)c2Cl)CC1 (stereo unspecified),79.2%
6,Cc1nn(-c2ccccn2)c2c1C(c1cnn(C)c1)SCC(=O)N2 (stereo unspecified),-90.8%
7,CO[C@H]1CN(C(C)C)C[C@@H]1NC(=O)c1cc(-c2ccccc2O)n[nH]1,90%
8,OCCN1CCN(Cc2cc3c(cc2Br)OCCO3)CC1,1.48%
9,CN(C)C(=O)c1ccc(-c2cccc3c2CCNC3)o1,-44.3%
10,CCN1CCC2(CC1)NC(=O)c1cc(Br)ccc1-n1nnnc12,-47.7%
11,CC(C)CN1C(=O)C2(CCCC2)NC1c1cccnc1 (stereo unspecified),-8.76%
12,c1cc(CN2CCN(Cc3ccon3)C3(CCCCC3)C2)no1,-126%
13,c1cc(COC[C@@H]2CCC[C@@]23CNCCO3)ccn1,7.1%
14,CC(NCC1CCN(CCO)CC1)c1ccc(OC(F)(F)F)cc1 (stereo unspecified),93.8%
15,CC(=O)Nc1ccc(-c2ccccc2CCN)cc1,-115%
16,COc1ccc(C[C@H]2CNCC[C@@H]2OC)cc1,78.3%
17,COc1cc(CNCC(O)c2ccc(F)cc2F)cc2c1OCO2 (stereo unspecified),85.5%
18,O=C(N[C@H]1CN[C@H]2CCCO[C@H]21)c1cccnc1,-13.5%
19,CC(c1cn2ccsc2n1)n1cc2[nH]cccc-2c1=O (stereo unspecified),-134%
20,COc1ccccc1CCN[C@@H]1c2ccccc2C2(CCNCC2)[C@H]1O,81.5%
21,O=C(Cc1ccc(F)cc1)N1C[C@H]2CCN[C@H]2C1,7.59%
22,COCCNC(=O)C[C@@H]1COC[C@H]2CN(Cc3cccnc3)C[C@@H]12,-103%

# — ChEMBL document CHEMBL4513216, “Probing the Open Global Health Chemical Diversity Library for Multistage-Active Starting Points for Next-Generation Antimalarials” (ACS Infect Dis, 2020)
